Screens from PubChem.
AMA1 RON2 block: AMA1-RON2 (P. falciparum) interaction inhibition; Potency, µM (top dose mostly 58.2 µM), for the others: at the highest dose activity change, negative = inhibition, hits mostly inhibitors; AID 720542; AlphaScreen AMA1-biotinylated RON2 peptide binding; 360,000 tested, 0.2% active;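 also: 0% = vehicle wells and -100% = peptide control; nearly all actives have a fitted effect of over 45% in size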
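AMA1 (3D7) with his tag at 25 nM final met compounds first, then biotinylated RON2 peptide at 25 nM; detection used donor plus acceptor beads, 10 µg/mL apiece, read by AlphaScreen after 30 min at room temperature.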
LmPK inhibitor: blocks Leishmania mexicana pyruvate kinase activity | Q27686 | purified LmPK, Kinase-Glo ATP luminescence, 1 h | Potency, µM (top dose mostly 57.5 µM), without a hit: at the top dose activity change, negative = inhibition, actives largely listed as inhibitors | 290,000 tested, 0.37% active | AID 1721; also: % is scaled to controls: 0 for no effect and ±100 for the full control effect
Target sequence (Q27686 whole entry, looked up): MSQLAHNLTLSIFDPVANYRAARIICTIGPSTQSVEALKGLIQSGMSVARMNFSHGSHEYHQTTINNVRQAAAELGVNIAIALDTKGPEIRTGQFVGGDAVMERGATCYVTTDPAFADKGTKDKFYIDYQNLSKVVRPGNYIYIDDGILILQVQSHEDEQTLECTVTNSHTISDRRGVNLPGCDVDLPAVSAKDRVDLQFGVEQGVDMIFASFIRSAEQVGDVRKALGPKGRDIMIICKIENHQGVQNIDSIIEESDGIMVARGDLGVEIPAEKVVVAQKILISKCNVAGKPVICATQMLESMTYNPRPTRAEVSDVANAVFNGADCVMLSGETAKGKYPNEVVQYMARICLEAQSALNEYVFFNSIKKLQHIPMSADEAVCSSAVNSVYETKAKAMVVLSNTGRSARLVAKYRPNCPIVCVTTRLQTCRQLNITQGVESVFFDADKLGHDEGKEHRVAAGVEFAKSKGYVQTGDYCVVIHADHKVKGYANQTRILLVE
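ATP generated from ADP (0.1 mM) and PEP (0.5 mM) by 0.1 nM LmPK over 1 h at room temperature (pH 7.2 imidazole buffer) was detected by coupled luciferase luminescence. Values were normalized to uninhibited and no-enzyme wells.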
TbPYK inhibitor: T. brucei pyruvate kinase inhibition; Q57TT1; TbPYK enzyme, Kinase-Glo Plus ATP luminescence, 45 min; Potency, µM (series often up to 76.8 µM), without a hit: at the top dose activity, negative = inhibition, hits mostly inhibitors; 410,000 tested, 0.12% active; also: % is scaled to controls: 0 for no effect and ±100 for the full control effect; nearly all actives have a fitted effect of over 50% in size
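Readout: single end-point luminescence (Kinase-Glo Plus, 10 min). Reaction conditions were TbPYK/substrate plus 130 uM ADP, 45 min at RT, pH 7.2 TEA buffer. No-enzyme wells served as controls, and data were normalized before concentration-response fitting.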
RE007 growth inh: less growth of the S. pombe RE007 Vpr strain; S. pombe RE007 Vpr strain, BacTiter-Glo ATP luminescence, 24 h; Potency, µM (doses to about 92.2 µM), without a hit: top-dose activity change, negative = less growth, actives largely listed as inhibitors; 360,000 tested, 0.21% active; active = well fitted falling curve with a large enough effect; inconclusive = small, poorly fitted or top-dose-only effect; inactive = no such curve, though single readings can be large or run the other way; also: % is scaled to controls: 0 for no effect and ±100 for the full control effect; nearly all actives have a fitted effect of over 50% in size
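Fission yeast RE007 carrying one integrated HIV-1 vpr copy, seeded at OD 0.01 in PMG+AL medium with 23 nL pinned compound. Grown 24 h at 30 degrees; viability read by BacTiter-Glo luminescence after 5 min.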
NS1 inh: influenza NS1 inhibition; Potency, µM (highest dose often 46.1 µM), inactives show at the highest dose activity, positive = more growth; 270,000 tested, 0.4% active; calls by dose curve; also: actives are rising curves; nearly all actives have a fitted effect of over 50% in size
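Recovery from NS1-induced slow growth read by OD600 in budding yeast switched to galactose assay medium (pH 6.0, -URA) at 1:100 dilution. Compound 23 nl per well; the matching strain lacking NS1 serves as control.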
* marks the source's active call; other numbers are inactive results; ? = inconclusive; . = no result given; [ ] = dose if it differs, or a comment. Rows were chosen to be rich in hits. Some 0.92% of all compounds tested hit in one or more screens of this group. Unless noted, calls follow the shape of the dose curve; as a rule, active = well fitted curve in the direction sought with a large enough effect; inconclusive = small, poorly fitted or top-dose-only effect, or another doubt; inactive = no such curve, though single readings can be large; an effect the other way counts as inactive or inconclusive. Potency is read from the fitted curve at half-maximal effect.

SMILES	AMA1 RON2 block	LmPK inhibitor	TbPYK inhibitor	RE007 growth inh	NS1 inh
CCc1ccc(-n2c(Cc3ccccc3)n[nH]c2=S)cc1	137.0%	-5.3%	3.98µM*	-3.7%	10.5%
COc1ccc(C(=N/O)/C(=N/O)c2ccc(OC)cc2)cc1	-1.9%	-0.9%	0.6%	-7.7%	0.5%
CCCCc1nc2c(c3c1C[C@H](C)OC3)CN(C(=O)c1ccco1)CC2	.	0.1%[11.5 µM]	.	.	.
CC#CCN1c2ccccc2[C@]23C[C@@H](C(=O)OC)N(C(=O)c4cccs4)C2=NC(C(=O)OC)=C(C(=O)OC)[C@H]13	.	4.1%[11.5 µM]	.	.	.
Cc1[nH]c(=S)c(C#N)c2c1CCCC2	122.3%	5.0%	3.55µM*	69.3%	.
Cn1ccc2c(N3CCCCC3)cc3c(c21)C1CCC3C1 (stereo unspecified)	15.8µM*	.	-4.6%	-27.2%	.
O=C(O)[C@@H]1[C@@H](C(=O)O)[C@@]23CCCC2=C2CC[C@@]3(C(=O)O)[C@@]3(C(=O)O)C[C@@]213	.	.	.	.	-5.8%
CCN1CCN(C(=O)N[C@H](C(=O)N[C@@H]2C(=O)N3[C@@H](C(=O)O)C(C)(C)S[C@@H]23)c2ccccc2)C(=O)C1=O	.	.	8.1%	.	.
O=C1c2cccc(NCCNCCO)c2C(=O)c2cccc(NCCNCCO)c21	44.7µM*	.	-9.3%	-24.2%	.
Cc1cccc(-n2ncc3c(N4CCOCC4)ncnc32)c1	14.2%	25.1µM*	-14.1%	-18.8%	-21.6%
CCOC(=O)Cc1csc(NC(=O)c2ccoc2C)n1	8.6%	14.1µM*	-27.0%	-29.7%	1.6%
Cn1cnc([N+](=O)[O-])c1Sc1nc(N)nc2c1ncn2[C@H]1C[C@H](O)[C@@H](CO)O1	.	.	.	.	10.3%
O=C(OCC(=O)c1cccs1)c1ccccc1	-3.5%	15.8µM*	-3.5%	2.9%	?
O=[N+]([O-])c1ccc(C2CC(c3ccccc3)=Nc3ccccc3S2)cc1 (stereo unspecified)	-22.4%	2.3%	-4.1%	.	-52.5%
Cc1nn2cc(-c3ccc(-c4ccccc4)cc3)nc2s1	3.6%	-11.9%	-8.3%	-9.5%	-2.2%
Cc1occc1C(=O)Nc1cc(C(C)(C)C)on1	-5.0%	12.6µM*	?	-26.2%	5.3%
Cc1cccc(-n2c(Cc3ccccc3)n[nH]c2=S)c1	20.1%	7.08µM*	?	21.4%	2.7%
CS(=O)(=O)Nc1ccc(-c2n[nH]c(=S)n2-c2ccccc2)cc1	-11.9%	10µM*	0.0%	0.4%	?
CCOC(=O)c1ccccc1NC(=O)C=C(C)C	20.2%	-3.1%	3.0%	-1.2%	-9.8%
COc1ccc(CSCCc2n[nH]c(=S)n2-c2ccccc2)cc1C	47.4%	0.8%	?	8.4%	4.6%
O=C(CCNc1ccc(F)cc1)c1ccco1	-3.4%	-5.5%	4.8%	6.31µM*	-7.6%
O=C(O)CCNc1ccc(NCCC(=O)O)c2c1C(=O)c1ccccc1C2=O	15.8µM*	?	?	.	-1.1%
COc1ccc(-n2ncc3c(N4CCCCC4)ncnc32)cc1	0.0%	15.8µM*	-11.3%	-8.1%	-17.1%
CN(C)c1ccc(-c2csc(C(C)(O)c3cccc(F)c3)n2)cc1 (stereo unspecified)	15.8µM*	.	-6.0%	12.6%	.
Cn1ccc2c(N3CCCCCC3)cc3c(c21)C1CCC3O1 (stereo unspecified)	31.6µM*	.	-11.1%	-29.2%	.
SMILES	AMA1 RON2 block	LmPK inhibitor	TbPYK inhibitor	RE007 growth inh	NS1 inh
COc1cccc(/C=C2/CCC(CN(C)C)C2=O)c1 (stereo unspecified)	-18.4%	.	-23.1%	8.91µM*	.
Nc1nc2ccccc2n1C(=O)c1ccc(F)cc1	105.6%	25.1µM*	-9.8%	-13.0%	-1.2%
OC1=C(O)c2nc3ccccc3nc21	1.0%	-7.0%	-5.0%	8.5%	13.8%
O=C1C(c2ccccc2)=[N+]([O-])c2ccccc21	12.6µM*	.	-0.5%	?	.
Cc1cccc(NC(=O)CN(C)S(=O)(=O)c2cnc[nH]2)c1	5.6%	-3.1%	-0.7%	-2.6%	2.0%
O=C(NC1CCCCCC1)c1ccc([N+](=O)[O-])s1	-2.1%	.	4.4%	44.7µM*	.
Nc1ccn([C@@H]2O[C@H](CO)[C@H](O)C2(F)F)c(=O)n1	.	.	2.1%	.	.
CS(=O)c1ccccc1O (stereo unspecified)	-0.6%	-2.7%	-3.2%	12.1%	-3.3%
OC[C@H]1O[C@@H](n2cnc3c2NC=NC[C@@H]3O)C[C@H]1O	.	.	0.0%	.	.
Cc1cccc(-n2c(CCn3nc(C)c([N+](=O)[O-])c3C)n[nH]c2=S)c1	28.4%	?	8.91µM*	-7.3%	-4.4%
CCOC(=O)CCCCC(=O)c1[nH]c(=O)[nH]c1CN1CCOCC1	9.47µM*	-3.5%	6.8%	-4.8%	-6.3%
C[C@H]1NCc2cc(-c3ccc4c(=O)c(C(=O)O)cn(C5CC5)c4c3OC(F)F)ccc21	.	.	0.0%	.	.
Cc1ccc(S(=O)(=O)N(Cc2n[nH]c(=S)n2-c2ccccc2)c2ccccc2)cc1	65.6%	-23.6%	7.94µM*	9.9%	4.6%
CC(O)(c1cccc(F)c1)c1nc(-c2ccc(Cl)cc2)cs1 (stereo unspecified)	-1.9%	.	-0.8%	?	.
C[C@]12CC[C@H](O)CC1=CC[C@H]1[C@@H]2CC[C@@]2(C)C(N(CCO)CCO)CC[C@@H]12 (stereo partly specified)	.	.	.	.	-7.8%
CSc1cccc(NC(=O)CN(C)S(=O)(=O)c2cnc[nH]2)c1	5.01µM*	0.2%	-5.5%	-0.7%	9.3%
Cc1csc(NC(=O)c2ccoc2C)n1	0.3%	15.8µM*	?	?	-2.7%
Cc1csc(NC(=O)c2cccc(C)c2C)n1	-5.6%	-5.4%	-8.8%	0.4%	-31.2%
Cc1ccccc1C(=O)N1CC/C(=N/OS(=O)(=O)O)c2ccc(Cl)cc21	.	.	-8.0%	.	.
CN1c2ccsc2/C(=N/NC(=O)c2c(F)cccc2F)CS1(=O)=O	100.3%	5.8%	-6.8%	3.6%	6.9%
Cc1cc(C=c2sc3nc4ccccc4n3c2=O)c(C)n1-c1ccccc1	.	.	0.0%	.	.
Cc1ccc(S(=O)(=O)N(Cc2n[nH]c(=S)n2-c2ccccc2)c2cccc(Cl)c2)cc1	27.5%	-19.6%	?	3.3%	11.3%
CCCCc1cc2c(cn1)=C(OC(=O)CCC(=O)OC)C(C)(OC(=O)CC)C(=O)C=2 (stereo unspecified)	.	-7.1%[11.5 µM]	.	.	.
Cc1cccc(NCc2n[nH]c(=S)n2-c2ccccc2)c1	67.0%	-17.6%	?	-17.3%	12.5%
COc1ccc(NC(=O)c2oc3ccccc3c2NC(=O)C2CC2)c(OC)c1	4.47µM*	7.3%	-2.4%	-5.1%	15.6%
CCOc1ccc(-n2c(CCc3ccccc3)n[nH]c2=S)cc1	50.7%	?	3.16µM*	12.9%	5.2%
Fc1ccc(C2CC(c3ccco3)=Nc3ccccc3S2)cc1 (stereo unspecified)	-16.9%	14.2%	3.6%	25.1µM*	.
COc1cc([N+](=O)[O-])c2ncsc2c1	-11.8%	-1.6%	8.4%	-0.3%	-5.7%
O=C(CSc1ccc(-c2ccco2)nn1)c1ccc(F)cc1	-26.1%	-8.2%	20µM*	-11.1%	1.4%
